Test results taken from PubChem BioAssay (NCATS).
Results filed as inconclusive are left out. A call without a number means that no potency is given here. A number with no mark means an inactive call. Calls of active or inactive are those of the source. Calls follow the shape of the dose curve; as a rule, active = well fitted curve in the direction sought with a large enough effect; inconclusive = small, poorly fitted or top-dose-only effect, or another doubt; inactive = no such curve, though single readings can be large; an effect the other way counts as inactive or inconclusive.

What was measured:
[1] = qHTS of pediatric cancer cell lines to identify multiple opportunities for drug repurposing: Primary screen for control Hh wild type fibroblast cells (AID 1347106); also: nearly all actives have a fitted effect of over 55% in size
Method in brief: (§1)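 Viability after 48 h compound treatment at 37C, 500-1,000 cells/well, read as ATP luminescence with CellTiter-Glo. Primary screens used 11-point (MIPE, 0.78 nM-46 µM) or 8-point (NPC, 0.59 nM-46 µM) final concentrations; follow-up screens used 11-point dilutions.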

[2] = qHTS of pediatric cancer cell lines to identify multiple opportunities for drug repurposing: Confirmatory screen for A673 cells (AID 1347110); also: nearly all actives have a fitted effect of over 65% in size
Method in brief: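 Viability was read as ATP luminescence (CellTiter-Glo) after 48 h of compound exposure at 37 C in A673 cells seeded at 500-1,000/well. Titrations reached 46 uM final, with 11 points in the confirmatory screen. Concentration-response curves were fitted directly.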

[3] = qHTS of pediatric cancer cell lines to identify multiple opportunities for drug repurposing: Confirmatory screen for BT-12 cells (AID 1347112); also: nearly all actives have a fitted effect of over 55% in size
Method in brief: as §1

[4] = qHTS of pediatric cancer cell lines to identify multiple opportunities for drug repurposing: Confirmatory screen for LAN-5 cells (AID 1347113); also: nearly all actives have a fitted effect of over 65% in size
Method in brief: as §1

[5] = qHTS of pediatric cancer cell lines to identify multiple opportunities for drug repurposing: Primary screen for Rh30 cells (AID 1347107); also: nearly all actives have a fitted effect of over 75% in size
Method in brief: as §1

[6] = qHTS of pediatric cancer cell lines to identify multiple opportunities for drug repurposing: Primary screen for Rh41 cells (AID 1347108); also: nearly all actives have a fitted effect of over 70% in size
Method in brief: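 ATP-based luminescence (CellTiter-Glo) quantifies viability after a 48-hour exposure. Compounds are dosed across 8 or 11 final concentrations; DMSO and 2.3 µM bortezomib serve as controls.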

[7] = qHTS of pediatric cancer cell lines to identify multiple opportunities for drug repurposing: Confirmatory screen for NB1643 cells (AID 1347109); also: nearly all actives have a fitted effect of over 45% in size
Method in brief: as §1

[8] = qHTS of pediatric cancer cell lines to identify multiple opportunities for drug repurposing: Confirmatory screen for SJ-GBM2 cells (AID 1347116); also: nearly all actives have a fitted effect of over 60% in size
Method in brief: (§2)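 Viability measured as metabolically active cells via CellTiter-Glo luminescence following 48 hours of compound exposure, 11-point dilutions in confirmatory testing. 500-1,000 cells/well plated 5 hours before dosing; controls were DMSO and 2.3 µM bortezomib.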

[9] = qHTS of pediatric cancer cell lines to identify multiple opportunities for drug repurposing: Confirmatory screen for SK-N-MC cells (AID 1347111);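 also: cells exposed to compound for 48 h before the readout; nearly all actives have a fitted effect of over 70% in size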
Method in brief: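 SK-N-MC cells at 500-1,000 cells/well in growth media were pre-incubated 5 h, then exposed to compounds at 11-point dilutions for 48 h at 37 degrees C, 5% CO2. Viability was read as CellTiter-Glo luminescence.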

[10] = qHTS of pediatric cancer cell lines to identify multiple opportunities for drug repurposing: Confirmatory screen for DAOY cells (AID 1347114); also: nearly all actives have a fitted effect of over 65% in size
Method in brief: as §2
Potency is read from the fitted curve at half-maximal effect.

SMILES	Potency [1]	Potency [2]	Potency [3]	Potency [4]	Potency [5]	Potency [6]	Potency [7]	Potency [8]	Potency [9]	Potency [10]
OC[C@H]1O[C@@H](n2cnc3c(=S)nc[nH]c32)[C@H](O)[C@@H]1O	inactive	2.08 µM (active)	14.7 µM (active)	1.17 µM (active)	–	–	–	–	–	–
CC(=O)OCC(=O)[C@@]1(OC(C)=O)[C@@H](C)C[C@H]2[C@@H]3C[C@H](F)C4=CC(=O)C=C[C@]4(C)[C@@]3(F)[C@@H](O)C[C@@]21C	inactive	inactive	inactive	inactive	inactive	inactive	inactive	inactive	–	–
CCCCC(CC)CN=C(N)NC(N)=NCCCCCCN=C(N)NC(N)=NCC(CC)CCCC (stereo not given)	–	3.29 µM (active)	5.22 µM (active)	7.37 µM (active)	18.8 µM (active)	21.1 µM (active)	5.22 µM (active)	1.17 µM (active)	7.37 µM (active)	4.14 µM (active)
Cc1cccc(C)c1NC(=O)CN1CCN(CCCC(c2ccc(F)cc2)c2ccc(F)cc2)CC1	–	–	–	–	inactive	inactive	–	–	–	–
CCC(C(=O)OCCN(CC)CC)c1ccccc1 (stereo not given)	inactive	–	inactive	inactive	inactive	inactive	inactive	inactive	13.1 µM (active)	inactive
CN(C)C(=S)SC(=S)N(C)C	1.19 µM (active)	2.61 µM (active)	4.65 µM (active)	3.69 µM (active)	–	0.944 µM (active)	9.27 µM (active)	inactive	2.93 µM (active)	inactive
CC(=O)Oc1ccc(C(c2ccc(OC(C)=O)cc2)c2ccccn2)cc1	inactive	–	inactive	inactive	inactive	inactive	inactive	inactive	–	inactive
CC(=O)OCC(=O)[C@@]12N=C(C)O[C@@H]1C[C@H]1[C@@H]3CCC4=CC(=O)C=C[C@]4(C)[C@H]3[C@@H](O)C[C@@]12C	inactive	0.293 µM (active)	–	1.47 µM (active)	inactive	inactive	2.33 µM (active)	1.04 µM (active)	0.261 µM (active)	inactive
CC(=O)O[C@]1(C(C)=O)CC[C@H]2[C@@H]3C[C@H](C)C4=CC(=O)CC[C@]4(C)[C@H]3CC[C@@]21C	inactive	1.31 µM (active)	–	inactive	–	–	–	–	23.3 µM (active)	–
Oc1ccc(O)cc1	inactive	–	–	–	inactive	–	18.5 µM (active)	inactive	–	–
O=C(CCCN1CCC(O)(c2ccc(Br)cc2)CC1)c1ccc(F)cc1	inactive	–	inactive	–	inactive	inactive	inactive	inactive	2.61 µM (active)	–
COc1c(C)c2c(c(O)c1C/C=C(\C)CCC(=O)O)C(=O)OC2	inactive	2.61 µM (active)	4.65 µM (active)	–	inactive	–	–	–	–	–
CC(=O)OCC(=O)[C@@]12OC(C)(C)O[C@@H]1C[C@H]1[C@@H]3C[C@H](F)C4=CC(=O)C=C[C@]4(C)[C@@]3(F)[C@@H](O)C[C@@]12C	inactive	–	inactive	inactive	inactive	inactive	inactive	inactive	–	inactive
Cc1ccc(O)c2ncccc12	–	–	–	–	–	4.73 µM (active)	–	–	–	–
C[C@@H]1CN(CCCn2c3ccccc3c3ccccc32)C[C@H](C)N1	inactive	–	–	32.9 µM (active)	inactive	inactive	–	–	–	20.8 µM (active)
COCc1c(C(C)C)nc(C(C)C)c(/C=C/[C@@H](O)C[C@@H](O)CC(=O)O)c1-c1ccc(F)cc1	inactive	0.414 µM (active)	–	13.1 µM (active)	inactive	–	–	2.61 µM (active)	2.93 µM (active)	0.414 µM (active)
C[n+]1c2cc(N)ccc2cc2ccc(N)cc21 (tested in a mixture with another compound)	–	5.22 µM (active)	0.928 µM (active)	3.29 µM (active)	–	16.8 µM (active)	3.29 µM (active)	13.1 µM (active)	6.57 µM (active)	6.57 µM (active)
CCCCCCCCCCCCCCCC[N+](C)(C)CCN(Cc1ccc(OC)cc1)c1ncccn1	–	–	–	–	16.8 µM (active)	16.8 µM (active)	–	–	–	–
C[C@]12C=CC(=O)C=C1CC[C@@H]1[C@@H]2[C@@H](O)C[C@@]2(C)[C@H]1CC[C@]2(O)C(=O)CO	inactive	–	inactive	–	inactive	inactive	–	inactive	–	inactive
CCCCC(=O)O[C@]1(C(=O)CO)CC[C@H]2[C@@H]3CCC4=CC(=O)CC[C@]4(C)[C@H]3[C@@H](O)C[C@@]21C	inactive	inactive	–	inactive	inactive	inactive	inactive	–	–	inactive
COc1cc(C=C2CCC/C(=C\c3ccc(O)c(OC)c3)C2=O)ccc1O	inactive	0.185 µM (active)	18.5 µM (active)	5.85 µM (active)	–	–	18.5 µM (active)	18.5 µM (active)	0.465 µM (active)	14.7 µM (active)
CN(C)/N=N/c1nc[nH]c1C(N)=O	inactive	inactive	inactive	–	inactive	–	–	–	9.27 µM (active)	inactive
